From PubChem BioAssay (NCI)
About 83,000 compounds went through this panel and 20% of them were active in at least one assay; those are over-represented in the sample as a whole.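 Note: values are percent growth. 100 is the growth of untreated cells, values between 100 and 0 indicate rising inhibition; between -100 and 0 indicates cell death.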 The source made the active and inactive calls. How the source made its calls: active means growth percent below 10; inactive means the rest.

tested on: HL-60(TB) leukemia; test: NCI-60 one-dose screen, 48 h (100 = growth as untreated, 0 = no growth, -100 = all killed); details: 10 µM unless noted

Row | Structure (SMILES) | growth
1 | COc1cc(/C=C/C(=O)c2ccc(NC(=O)COc3cccc4cccnc34)cc2)cc(OC)c1OC | 34.7% (inactive)
2 | N/C(=N\OC(=O)CSc1nc2ccccc2s1)c1ccc(Cl)cc1 | 108% (inactive)
3 | CC(C)Sc1nc(Nc2ccc(S(N)(=O)=O)cc2)c(C#N)c(-c2ccc(F)cc2)n1 | 45.4% (inactive)
4 | O=C(Nc1ccc(Cl)c(C(F)(F)F)c1)Nc1ccc2oc(=O)ccc2c1 | 26% (inactive)
